Assay [1] is described as follows: Nuclear factor erythroid 2-related factor 2/antioxidant responsive element (Nrf2/ARE) small molecule agonists: qHTS cell viability counter screen in human keratinocytes (AID 1919968; active = well fitted curve in the direction sought with a large enough effect in the repeat runs; an effect the other way counts as inactive or inconclusive; note: nearly all actives have a fitted effect of over 55% in size). Summed up:
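KeratinoSens HaCaT cells, 1,500/well, preincubated 5 h, then exposed to compounds in DMSO for 23 h at 37 C/5% CO2. Viability read as CellTiter-Fluor fluorescence after 1 h, in the same wells as the ARE-luciferase read.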
(Quantitative high-throughput screening tests each substance at several concentrations.)

Assay [2] is described as follows: Nuclear factor erythroid 2-related factor 2/antioxidant responsive element (Nrf2/ARE) small molecule agonists: luciferase reporter gene qHTS assay in human keratinocytes (AID 1919969; note: nearly all actives have a fitted effect of over 35% in size; note: potency is the fitted concentration of half-maximal effect). (Reporter assays use an easily measured gene product as a stand-in for the process of interest.)
Assay [3] concerns the target Gonadotropin-releasing hormone receptor (Homo sapiens) (UniProt P30968). The assay can be described thus: Human gonadotropin-releasing hormone receptor (GnRHR) small molecule agonists, calcium flux assay in GnRHR-HEK293 cells (AID 1920063). Note: nearly all actives have a fitted effect of over 35% in size. The gist of the method:
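HEK293 cells stably expressing human GnRHR were dye-loaded for 1 h at 37 C. Compound was added in agonist mode and fluorescence (Ex/Em 480/540) recorded kinetically for 3 min. Fifteen concentrations, triplicates.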

The target of assay [4] is KiSS-1 receptor (Homo sapiens) (UniProt Q969F8). Description: Human kisspeptin (KISS1R) small molecule agonists, calcium flux assay in KISS1R-HEK293 cells (AID 1920064; active = well fitted curve in the direction sought with a large enough effect in the repeat runs; an effect the other way counts as inactive or inconclusive). The gist of the method:
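HEK293 cells stably expressing human KISS1R were loaded with calcium dye for 1 h at 37 C, then given compound; fluorescence (Ex/Em 480/540) was read kinetically for 3 min. Fifteen concentrations, triplicate.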

Assay [5] in a line: G protein-coupled receptor (GPCR) small molecule agonists, calcium flux assay: HEK293 wild type cell line counter screen (AID 1920065). Summed up:
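Wild-type HEK293 cells plated 18 h, loaded with calcium dye 1 h at 37 C, then compounds added in agonist mode (ATP as positive control). Kinetic fluorescence Ex/Em 480/540 recorded 3 min at 1 sec intervals; 15 concentrations, triplicate.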

A short description of assay [6]: p53 small molecule agonists, cell-based qHTS assay with human liver microsomes (AID 1963577). Summed up: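 Fluorescence of the beta-lactamase reporter in p53RE-bla cells, detected with LiveBLAzer substrate (2 h, room temperature, dark), served as the read-out after 16 h compound exposure at 37 C with human liver microsomes and NADPH, each 0.5 mg/mL final.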
Assay [7] in a line: p53 small molecule agonists, cell-based qHTS assay with rat liver microsomes (AID 1963578). The gist of the method: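 Cells carrying a p53 response element–beta-lactamase reporter were plated and rested 5 h, then dosed with compound in DMSO plus rat liver microsomes and NADPH, each at 0.5 mg/mL final. After 16 h at 37 C, LiveBLAzer substrate was added for 2 h.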
Assay [8] in a line: p53 small molecule agonists, cell-based qHTS assay with rat liver microsomes: qHTS cell viability counter screen (AID 1963580). Note: nearly all actives have a fitted effect of over 45% in size. Summed up:
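Intracellular ATP, by CellTiter-Glo luminescence, defines viability. HCT-116 p53RE-bla cells, 4,000 per well, were compound-treated in the presence of rat liver microsomes and NADPH for 16 h at 37 C.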

Assay [9] can be described thus: p53 small molecule agonists, cell-based qHTS assay: qHTS cell viability counter screen (AID 1963581). Note: nearly all actives have a fitted effect of over 45% in size. The gist of the method:
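p53RE-bla HCT-116 cells, compounds added 5 h after plating and incubated 16 h at 37 C. Cytotoxicity measured in the same wells as intracellular ATP by CellTiter-Glo luminescence after 30 min at room temperature.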

Assay [10] is described as follows: p53 small molecule agonists, cell-based qHTS assay (AID 1963582; active = well fitted activation curve with a large enough effect in the signal ratio in the repeat runs, not every such curve was filed as active; the % refers to the signal ratio). The gist of the method:
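p53RE-bla reporter cells, compounds added in DMSO after 5 h plating, incubated 16 h at 37 C. Beta-lactamase read via 2 h room-temperature LiveBLAzer B/G FRET substrate, fluorescence intensity.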

In assay [11] the target is 5-hydroxytryptamine receptor 2A (Homo sapiens) (UniProt P28223). Description: 5-hydroxytryptamine receptor 2A (HTR2A) small molecule agonists, cell-based qHTS assay (AID 1963587). Note: nearly all actives have a fitted effect of over 30% in size. Summed up:
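Kinetic calcium-flux fluorescence (2 min, 1 sec intervals) after compound addition in agonist mode. HTR2A-CHO cells were cultured 18 h, then dye-loaded 1 h at 37 C.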

The target of assay [12] is Muscarinic acetylcholine receptor M1 (Homo sapiens) (UniProt P11229). Description: Cholinergic receptor muscarinic 1 (CHRM1) small molecule antagonists, cell-based qHTS assay (AID 1963588). Note: nearly all actives have a fitted effect of over 40% in size. The gist of the method:
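CHRM1-CHO calcium-flux assay, antagonist mode. Cells were seeded 18 h, dye-loaded 1 h at 37 C and given compound for 5 min at RT, then acetylcholine was added at 50nM. FDSS fluorescence was read 3 min; 15 concentrations, three runs.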

The nature of assay [13]: cAMP Responsive Elements (CRE) small molecule agonists, cell-based qHTS assay (AID 1963590). Summed up:
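CRE-bla HEK 293T cells, 2,000/well in DMEM with 10% dialyzed FBS and 25 mM HEPES, pre-incubated 18 h at 37 C, then exposed to compound 3 h at 37 C. Beta-lactamase reporter read with LiveBLAzer B/G FRET substrate after 2 h at room temperature.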

Assay [14] is described as follows: cAMP Responsive Elements (CRE) small molecule antagonists, cell-based qHTS assay (AID 1963591; active = well fitted inhibition curve with a large enough effect in the signal ratio in the repeat runs, not every such curve was filed as active; the % refers to the signal ratio). The gist of the method:
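CRE-bla HEK293T cells plated 18 h, then given compound plus NKH477 at 0.25 uM final for 3 h at 37C. Beta-lactamase reporter read with LiveBLAzer B/G FRET substrate after 2 h at room temperature.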

Assay [15] deals with Beta-2 adrenergic receptor (Homo sapiens) (UniProt P07550). Description: Adrenergic beta2 receptor (ADRB2) small molecule antagonists, cell-based qHTS assay (AID 1963592). Note: series mostly up to about 92 µM; nearly all actives have a fitted effect of over 50% in size. The gist of the method:
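Cells (CHO, stable ADRB2 overexpression) incubated 18-20hr at 37C; compounds added from DMSO; agonist mix (1nM isoproterenol, 100uM IBMX, 25uM Ro-20-1724) added; 0.5hr RT; d2-cAMP and anti-cAMP-cryptate added; 1hr RT; 665/615 nm read.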

The target in assay [16] is D(2) dopamine receptor (Homo sapiens) (UniProt P14416). The assay can be described thus: Dopamine D2 receptor (DRD2) small molecule agonists, cell-based qHTS assay (AID 1963594). Note: nearly all actives have a fitted effect of over 35% in size. The gist of the method:
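cAMP accumulation in DRD2-HEK293 cells measured by HTRF after 1 h detection; compounds added 10 min before NKH477 (200nM […]) forskolin-analogue stimulation, 30 min at room temperature, with Ro20-1724 present at 0.1 mM final.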

The target is the same in assay [17]. The assay can be described thus: Dopamine D2 receptor (DRD2) small molecule antagonists, cell-based qHTS assay (AID 1963595; active = well fitted inhibition curve with a large enough effect in the signal ratio in the repeat runs, with a control signal flat; the % refers to the signal ratio). The gist of the method: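 Antagonist mode in DRD2-HEK293 cells: after compound addition with 0.1 mM Ro20-1724, cells received quinpirole (12 nM) and NKH477 (200 nM) for 30 min at room temperature; HTRF cAMP read after 1 h detection.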

Assay [18] deals with 5-hydroxytryptamine receptor 2A (Homo sapiens) (UniProt P28223). The assay can be described thus: 5-hydroxytryptamine receptor 2A (HTR2A) small molecule antagonists, cell-based qHTS assay (AID 1963586). Note: nearly all actives have a fitted effect of over 45% in size. The gist of the method:
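Antagonist-mode intracellular calcium assay: DOI (4 nM) added after 5 min compound pre-incubation at room temperature to dye-loaded HTR2A-CHO cells. Fluorescence followed for 3 min, sampled every second.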

Assay [19] addresses Muscarinic acetylcholine receptor M1 (Homo sapiens) (UniProt P11229). The assay can be described thus: Cholinergic receptor muscarinic 1 (CHRM1) small molecule agonists, cell-based qHTS assay (AID 1963589). Note: nearly all actives have a fitted effect of over 35% in size. Summed up:
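CHO cells stably expressing human CHRM1 were loaded with calcium dye for 1 h at 37 C, then compound was added in agonist mode. Intracellular calcium fluorescence was followed kinetically at 1 s intervals. Fifteen concentrations were tested in three independent runs.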

Assay [20] can be described thus: p53 small molecule agonists, cell-based qHTS assay with human liver microsomes: qHTS cell viability counter screen (AID 1963579). Note: nearly all actives have a fitted effect of over 45% in size. Summed up:
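Cytotoxicity counter screen: p53RE-bla, 4,000 cells/well; 5 h settle, 37 C/5% CO2; cpd + HLM 0.5 mg/mL + NADPH 0.5 mg/mL (final); 16 h, 37 C; CellTiter-Glo, 30 min RT, luminescence.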

These results are taken from PubChem BioAssay (Tox21).

Structures are written as SMILES. Records with an inconclusive call do not appear. Some compounds were tested as several samples or in several runs, with calls that do not always agree. Calls of active or inactive are those of the source. Unless noted, calls come from the whole dose curve.

Sequence of Muscarinic acetylcholine receptor M1 (Homo sapiens) (P11229 whole entry, looked up): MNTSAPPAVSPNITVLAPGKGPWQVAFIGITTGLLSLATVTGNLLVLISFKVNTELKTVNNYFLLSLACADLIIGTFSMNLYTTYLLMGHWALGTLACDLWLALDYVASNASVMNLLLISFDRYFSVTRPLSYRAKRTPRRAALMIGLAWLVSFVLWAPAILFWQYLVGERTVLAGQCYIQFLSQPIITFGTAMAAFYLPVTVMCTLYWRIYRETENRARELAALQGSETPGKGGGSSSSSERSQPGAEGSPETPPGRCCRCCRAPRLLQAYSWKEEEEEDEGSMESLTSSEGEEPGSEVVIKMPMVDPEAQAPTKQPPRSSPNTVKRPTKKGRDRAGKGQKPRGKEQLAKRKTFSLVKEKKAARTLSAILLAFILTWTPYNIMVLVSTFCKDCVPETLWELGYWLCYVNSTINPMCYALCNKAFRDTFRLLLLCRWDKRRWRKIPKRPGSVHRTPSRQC
Sequence of 5-hydroxytryptamine receptor 2A (Homo sapiens) (P28223 whole entry, looked up): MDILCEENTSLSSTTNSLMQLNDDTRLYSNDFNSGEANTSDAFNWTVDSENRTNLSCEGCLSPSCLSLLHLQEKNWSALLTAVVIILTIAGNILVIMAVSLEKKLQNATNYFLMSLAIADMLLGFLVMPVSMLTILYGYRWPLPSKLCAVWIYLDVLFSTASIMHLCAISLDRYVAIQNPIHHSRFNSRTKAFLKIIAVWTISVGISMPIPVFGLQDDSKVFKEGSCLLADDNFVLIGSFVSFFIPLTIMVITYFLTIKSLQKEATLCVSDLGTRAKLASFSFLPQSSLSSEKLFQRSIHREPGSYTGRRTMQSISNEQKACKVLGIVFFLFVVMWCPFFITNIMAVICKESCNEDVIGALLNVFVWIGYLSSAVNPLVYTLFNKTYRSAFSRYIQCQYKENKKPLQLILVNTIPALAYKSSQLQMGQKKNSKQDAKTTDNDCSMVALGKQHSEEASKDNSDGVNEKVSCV
Sequence of Gonadotropin-releasing hormone receptor (Homo sapiens) (P30968 whole entry, looked up): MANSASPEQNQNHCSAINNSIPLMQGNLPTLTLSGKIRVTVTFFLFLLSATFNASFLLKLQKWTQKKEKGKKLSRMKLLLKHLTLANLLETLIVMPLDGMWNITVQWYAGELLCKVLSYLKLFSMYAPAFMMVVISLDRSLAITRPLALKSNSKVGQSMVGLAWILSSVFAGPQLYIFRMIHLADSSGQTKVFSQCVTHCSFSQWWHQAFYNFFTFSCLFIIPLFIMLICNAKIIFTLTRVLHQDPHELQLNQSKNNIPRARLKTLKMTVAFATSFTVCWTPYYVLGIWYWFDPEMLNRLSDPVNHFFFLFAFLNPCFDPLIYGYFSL
Sequence of KiSS-1 receptor (Homo sapiens) (Q969F8 whole entry, looked up): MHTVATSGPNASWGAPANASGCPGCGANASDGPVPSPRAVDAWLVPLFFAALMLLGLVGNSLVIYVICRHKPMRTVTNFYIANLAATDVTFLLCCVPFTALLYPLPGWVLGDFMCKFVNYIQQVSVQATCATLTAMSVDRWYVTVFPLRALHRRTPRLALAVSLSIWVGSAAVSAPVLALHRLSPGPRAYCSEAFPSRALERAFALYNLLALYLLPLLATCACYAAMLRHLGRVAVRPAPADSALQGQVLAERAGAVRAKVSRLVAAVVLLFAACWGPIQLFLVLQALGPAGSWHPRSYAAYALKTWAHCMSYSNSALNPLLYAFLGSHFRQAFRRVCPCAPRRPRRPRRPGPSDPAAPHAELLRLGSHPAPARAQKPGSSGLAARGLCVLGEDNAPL
Sequence of D(2) dopamine receptor (Homo sapiens) (P14416 whole entry, looked up): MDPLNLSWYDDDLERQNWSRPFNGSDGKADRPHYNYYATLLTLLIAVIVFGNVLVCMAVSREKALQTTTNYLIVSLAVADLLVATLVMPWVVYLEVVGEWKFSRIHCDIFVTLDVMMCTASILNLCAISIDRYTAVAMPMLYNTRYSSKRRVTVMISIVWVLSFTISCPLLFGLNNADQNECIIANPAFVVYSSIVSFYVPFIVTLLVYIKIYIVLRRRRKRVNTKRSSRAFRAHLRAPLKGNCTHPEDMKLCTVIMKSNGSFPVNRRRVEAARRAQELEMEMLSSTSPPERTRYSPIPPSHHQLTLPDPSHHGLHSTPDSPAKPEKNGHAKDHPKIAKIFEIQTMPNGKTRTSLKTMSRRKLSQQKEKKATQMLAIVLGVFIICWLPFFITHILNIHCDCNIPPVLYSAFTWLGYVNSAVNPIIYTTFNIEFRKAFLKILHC
Sequence of Beta-2 adrenergic receptor (Homo sapiens) (P07550 whole entry, looked up): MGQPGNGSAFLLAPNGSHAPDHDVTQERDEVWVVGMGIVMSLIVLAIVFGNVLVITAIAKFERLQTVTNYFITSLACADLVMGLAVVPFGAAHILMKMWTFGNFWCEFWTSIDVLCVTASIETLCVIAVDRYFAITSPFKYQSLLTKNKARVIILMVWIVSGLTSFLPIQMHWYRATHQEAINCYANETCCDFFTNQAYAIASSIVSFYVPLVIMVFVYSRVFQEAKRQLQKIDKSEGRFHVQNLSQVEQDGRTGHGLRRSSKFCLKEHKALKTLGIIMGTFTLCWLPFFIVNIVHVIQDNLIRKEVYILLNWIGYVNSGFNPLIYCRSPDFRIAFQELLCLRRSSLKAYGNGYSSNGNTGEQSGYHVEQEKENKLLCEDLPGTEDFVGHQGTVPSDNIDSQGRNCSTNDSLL

With `c1ccc2c(c1)oc1ccccc12`, the Potency entry in [1], in assay [2], in assay [3], in [4], in assay [5] and in assay [6] was “inactive” each time. Besides, the Potency entry in [7], in assay [8], in assay [9], in [10], in assay [11] and in [12] was “inactive” each time. The Potency entry in assay [13], in assay [14], in [15], in assay [16] and in assay [17] was “inactive” each time.
Turning to `COc1c(C(C)(C)C)cc([N+](=O)[O-])c(C)c1[N+](=O)[O-]`, the Potency result in [1], in assay [2], in assay [3], in [4], in assay [5] and in [6] was “inactive” each time. Further, the Potency result in assay [7], in [8], in assay [9], in [10], in assay [18] and in assay [11] was “inactive” in each case. Besides, the Potency result in assay [12], in assay [19], in assay [14], in assay [15], in assay [16] and in assay [17] was “inactive” throughout.
Take `CC(C)c1cccc(C(C)C)c1O`: the Potency entry in [1], in assay [2], in assay [3], in assay [4], in [5] and in assay [6] was “inactive” each time. In addition, the Potency result in assay [7], in [8], in assay [9], in assay [10], in [13] and in assay [14] was “inactive” each time. In addition, the Potency result in [15], in [16] and in assay [17] was “inactive” throughout.
On to `ClCC(Cl)CCl`, for which the Potency result in [1], in assay [2], in [3], in assay [4], in assay [5] and in assay [6] was “inactive” throughout. Also, the Potency result in assay [20], in assay [8], in [9], in assay [10], in assay [18] and in [11] was “inactive” throughout. In addition, the Potency entry in assay [12], in [19], in assay [13], in assay [14], in assay [15] and in assay [16] was “inactive” in each case. Moreover, the Potency entry in assay [17] is “inactive”.
Regarding `O=P(Oc1ccccc1)(Oc1ccccc1)Oc1ccccc1`, the Potency result in assay [1], in [3], in assay [4], in assay [5], in [6] and in assay [20] was “inactive” in each case. Moreover, the Potency entry in [8], in [9], in assay [11], in assay [12], in assay [19] and in assay [13] was “inactive” in each case. For the same molecule, the Potency entry in assay [14], in [15], in [16] and in assay [17] was “inactive” throughout. The Potency in assay [2] is 60.8 µM (active) and inactive.
Turning to `CCCCC(CC)C(=O)Cl` (stereo not given), the Potency entry in assay [1], in [2], in assay [3], in [4], in assay [5] and in assay [6] was “inactive” in each case. Further, the Potency entry in assay [20], in [8], in [9], in assay [10], in [18] and in [11] was “inactive” throughout. For the same molecule, the Potency result in assay [12], in [19], in [13], in assay [15], in assay [16] and in [17] was “inactive” each time.
Regarding `[O-][Cl+2]([O-])O`, the Potency entry in [1], in assay [2], in assay [3], in [4], in assay [5] and in assay [6] was “inactive” each time. Further, the Potency result in [20], in assay [8], in assay [9], in [10], in assay [18] and in assay [11] was “inactive” each time. Also, the Potency result in assay [12], in [19], in assay [13], in assay [15], in assay [16] and in [17] was “inactive” each time.
On to `c1ccc(-c2ccccc2)cc1`, for which the Potency result in [1], in assay [2], in [3], in assay [4], in [5] and in [6] was “inactive” in each case. For the same molecule, the Potency entry in assay [20], in assay [8], in [9], in assay [10], in assay [18] and in assay [11] was “inactive” in each case. The Potency result in assay [12], in [19], in assay [13], in assay [14], in [15] and in [16] was “inactive” in each case.
